What all share (format): functional
In assay [1] the target is Solute carrier family 2, facilitated glucose transporter member 1 (Homo sapiens) (UniProt P11166). Briefly: ST_JUDE_LEISH: Cytotoxicity at 2uM final concentration against transgenic Leishmania Mexicana promastigotes LmGLUT1 that are glucose transport deficient and complemented with the human glucose transporter GLUT1. Activity is measured by DNA content using SYBR green in vitro.

The target of assay [2] is Hexose transporter 1 (Plasmodium falciparum) (UniProt O97467). Briefly: ST_JUDE_LEISH: Cytotoxicity at 2uM final concentration against transgenic Leishmania Mexicana promastigotes LmPfHT that are glucose transport deficient and complemented with the Plasmodium falciparum hexose transporter. Activity is measured by DNA content using SYBR green in vitro.
Assay [3] concerns the target Glucose transporter (Leishmania mexicana) (UniProt O61059). As to the kind of experiment: ST_JUDE_LEISH: Cytotoxicity at 2uM final concentration against transgenic Leishmania Mexicana promastigotes LmGT2 that are glucose transport deficient and complemented with the L. Mexicana glucose transporter 2. Activity is measured by DNA content using SYBR green in vitro.

The structures appear in SMILES notation.

Chain of Solute carrier family 2, facilitated glucose transporter member 1 (Homo sapiens) (P11166 whole entry): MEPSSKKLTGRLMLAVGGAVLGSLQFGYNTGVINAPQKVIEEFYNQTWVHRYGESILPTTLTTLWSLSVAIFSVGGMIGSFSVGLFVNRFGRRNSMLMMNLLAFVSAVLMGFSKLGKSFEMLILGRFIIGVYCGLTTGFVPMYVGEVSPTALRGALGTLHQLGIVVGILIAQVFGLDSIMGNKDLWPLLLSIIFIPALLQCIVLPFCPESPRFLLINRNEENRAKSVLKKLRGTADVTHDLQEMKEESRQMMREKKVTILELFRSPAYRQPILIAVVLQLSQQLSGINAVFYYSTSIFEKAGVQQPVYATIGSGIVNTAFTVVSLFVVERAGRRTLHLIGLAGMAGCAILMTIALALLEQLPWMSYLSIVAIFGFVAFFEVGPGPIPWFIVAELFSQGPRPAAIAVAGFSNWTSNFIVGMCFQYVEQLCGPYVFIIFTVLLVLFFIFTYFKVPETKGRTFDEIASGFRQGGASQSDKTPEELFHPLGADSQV

The term inhibition denotes the relative decrease from the control value, in per cent. On to `N#Cc1ccc(S(=O)(=O)N2C(c3cccc([N+](=O)[O-])c3)C(C(=O)c3ccccc3)N(C3CCCCC3)C2c2cccc([N+](=O)[O-])c2)cc1` (stereo unspecified), for which the results for the inhibition in assay [1], in assay [2] and in assay [3] were 7.88%, 7.58% and 7.58%, respectively.

`Fc1ccc(-c2cncc(-c3ccc(F)cc3)n2)cc1`: the values for the inhibition in assay [1], in assay [2] and in assay [3] were 9.28%, 6.64% and 8.06%, respectively.

`Cc1ccc(C(C#N)c2ccc3c(C(F)(F)F)cc(C(F)(F)F)nc3n2)cc1` (stereo unspecified): the figures for the inhibition in assay [1], in assay [2] and in assay [3] were 1.88%, 2.44% and 4.34%, respectively.

Turning to `CCOc1ccc2c(=NN=Cc3ccc(F)cc3)cc(C)[nH]c2c1`, the inhibition in assay [1] worked out at 4.44%; in assay [2], 3.21%; in assay [3], 1.49%.

As to `N#Cc1ccc(N(CCOC(=O)c2ccccc2)Cc2ccccc2C(F)(F)F)cc1C(F)(F)F`, the inhibition is 1.67% in assay [1], 1.18% in assay [2] and -0.51% in assay [3].

Turning to `COc1ccc(-c2cccc(NC(=O)c3ccc(C#N)cc3)c2)cc1CNC(C)C`, the inhibition in assay [1] was 8.59%; in assay [2], 6.99%; in assay [3], 8.32%.

As to `C[C@H](NC(=O)[C@H](Cc1ccccc1)NC(=O)OC(C)(C)C)C(=O)N[C@@H](CC1CCCCC1)C(O)CN` (stereo partly specified), the inhibition in assay [1] is -1.66%; in assay [2] it was 0.84%; in assay [3], -1.53%.

`CN1CCN(Cc2ccc(-c3cc4nccc(Nc5ccc(Oc6ccccc6)cc5)c4cc3Cl)o2)CC1`: the inhibition is 1.96% in assay [1], 2.5% in assay [2] and 2.69% in assay [3].

For the compound `O=C1C(c2ccccc2)=C(Nc2cccc([N+](=O)[O-])c2)c2ccccc21`, the values for the inhibition in assay [1], in assay [2] and in assay [3] were 4.58%, 3.72% and 9.44%, respectively.

As for `CNCc1ccc2nc(-c3coc(Cc4cc(Cl)ccc4OCC(C)C)n3)[nH]c2c1`, the inhibition in assay [1] is 6.56%; in assay [2] it was 4.9%; in assay [3] it was 3.77%.

As to `CCC1N=C(N)N=C(N)N1OCCCOc1c(Cl)cc(Cl)cc1Cl` (stereo unspecified), the inhibition in assay [1] is 3.53%; in assay [2], 2.05%; in assay [3], 3.44%.

In the case of `O=C(NC1CCN(c2ncc(C(F)(F)F)cc2Cl)CC1)c1cccs1`, the inhibition was -1.13% in assay [1], -1.85% in assay [2] and -3.08% in assay [3].

These data come from ChEMBL document CHEMBL3433997, “St. Jude Leishmania screening dataset” (2016).
